Experimental data taken from PubChem BioAssay (Tox21).
Records with an inconclusive call do not appear. The source made the active and inactive calls. Unless noted, calls follow the shape of the dose curve; as a rule, active = well fitted curve in the direction sought with a large enough effect in the repeat runs; inconclusive = weak or mixed curves; inactive = no such curve, though single readings can be large; an effect the other way counts as inactive or inconclusive.

Experiments:
[1] = qHTS assay to identify small molecule antagonists of the estrogen related receptor (ERR) signaling pathway from Tox21 library - cell viability counter screen (AID 1224834); also: nearly all actives have a fitted effect of over 30% in size
In short: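 Compounds in DMSO were pinned onto ERR cells that had been incubated for 6 h, and the plates were held at 37 C for 17.5 h. CellTiter-Fluor reagent was then added and fluorescence was measured after 30 min.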

[2] = molecular target: Luciferin 4-monooxygenase (Photinus pyralis) (UniProt P08659); assay: qHTS assay to identify small molecule inhibitors of firefly luciferase (AID 1224835); also: series mostly up to about 120 µM; nearly all actives have a fitted effect of over 25% in size
Luciferin 4-monooxygenase (Photinus pyralis), sequence (P08659 whole entry, looked up): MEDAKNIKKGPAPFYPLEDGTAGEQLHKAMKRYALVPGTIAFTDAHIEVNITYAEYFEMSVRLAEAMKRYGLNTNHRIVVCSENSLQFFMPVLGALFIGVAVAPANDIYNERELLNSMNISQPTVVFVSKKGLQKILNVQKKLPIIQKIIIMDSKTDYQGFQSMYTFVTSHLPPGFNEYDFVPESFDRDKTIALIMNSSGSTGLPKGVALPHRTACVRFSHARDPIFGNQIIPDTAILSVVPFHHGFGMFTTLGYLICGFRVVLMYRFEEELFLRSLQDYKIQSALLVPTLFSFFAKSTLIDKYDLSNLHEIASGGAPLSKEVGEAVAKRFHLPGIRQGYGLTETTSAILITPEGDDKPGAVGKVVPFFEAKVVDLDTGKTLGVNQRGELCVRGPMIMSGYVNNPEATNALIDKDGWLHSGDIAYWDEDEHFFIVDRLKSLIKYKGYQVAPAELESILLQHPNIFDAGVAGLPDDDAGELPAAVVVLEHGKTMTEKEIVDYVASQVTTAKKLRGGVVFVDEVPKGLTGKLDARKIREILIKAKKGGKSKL
In short: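 Quantitative HTS format; KM concentrations of both substrates. Purified P. pyralis FLuc activity quantified from luminescence images.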

[3] = qHTS assay to identify small molecule agonists of the constitutive androstane receptor (CAR) signaling pathway - cell viability counter screen (AID 1224836); also: series mostly up to about 92 µM; nearly all actives have a fitted effect of over 45% in size
In short: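 HepG2 cells stably carrying hCAR and a CYP2B6-2.2kb reporter; 15-concentration compounds plus PK11195 (final 0.75 uM), 23 hr at 37 C/5% CO2. Viability read by CellTiter-Fluor fluorescence.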

[4] = qHTS assay to identify small molecule antagonists of the constitutive androstane receptor (CAR) signaling pathway - cell viability counter screen (AID 1224837); also: series mostly up to about 92 µM; nearly all actives have a fitted effect of over 45% in size
In short: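 Cells are seeded, rested 4 hr at 37 C/5% CO2, dosed with compound (15-point series) and 50 nM CITCO, incubated a further 23 hr, and then CellTiter-Fluor reagent is added before fluorescence is read. The line is HepG2 with stable hCAR and CYP2B6-2.2kb.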

[5] = molecular target: Nuclear receptor subfamily 1 group I member 3 (Homo sapiens) (UniProt Q14994); assay: qHTS assay to identify small molecule antagonists of the constitutive androstane receptor (CAR) signaling pathway (AID 1224838);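 also: HepG2 cells stably expressing hCAR with CYP2B6 luciferase reporter stimulated by CITCO; nearly all actives have a fitted effect of over 40% in size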
Nuclear receptor subfamily 1 group I member 3 (Homo sapiens), sequence (Q14994 whole entry, looked up): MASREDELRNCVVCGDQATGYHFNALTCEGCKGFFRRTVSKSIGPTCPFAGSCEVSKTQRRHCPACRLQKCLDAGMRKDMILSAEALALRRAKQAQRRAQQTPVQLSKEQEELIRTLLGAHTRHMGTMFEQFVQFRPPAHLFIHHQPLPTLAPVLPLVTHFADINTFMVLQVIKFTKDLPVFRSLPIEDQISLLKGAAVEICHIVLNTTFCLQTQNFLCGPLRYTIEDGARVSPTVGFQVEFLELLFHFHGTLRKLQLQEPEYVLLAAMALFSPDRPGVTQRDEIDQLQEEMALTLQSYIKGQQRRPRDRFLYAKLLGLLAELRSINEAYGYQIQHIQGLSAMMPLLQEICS
In short: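 Luminescence from a CYP2B6-2.2kb promoter reporter in hCAR-expressing HepG2 cells reflects CAR signaling. Cells received compounds at 15 concentrations and 50 nM CITCO (final), then incubated 24 h at 37 C/5% CO2.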

[6] = molecular target: Nuclear receptor subfamily 1 group I member 3 (Homo sapiens) (UniProt Q14994); assay: qHTS assay to identify small molecule agonists of the constitutive androstane receptor (CAR) signaling pathway (AID 1224839);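 also: HepG2 cells stably carrying human CAR and a CYP2B6 luciferase reporter; series mostly up to about 92 µM; nearly all actives have a fitted effect of over 15% in size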
In short: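 HepG2 cells stably co-transfected with hCAR and a CYP2B6-2.2kb luciferase reporter; compounds at 15 concentrations with 0.75 uM PK11195 present. After 24 hr at 37 C, luciferase read by ONE-Glo luminescence.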

[7] = qHTS assay to identify small molecule antagonists of the estrogen related receptor signaling pathway with the pleiotropic PPARgamma coactivator (PGC) from Tox21 10K library - cell viability counter screen (AID 1224840; active = well fitted cell-killing curve with a large enough effect in the repeat runs, not every such curve was filed as active; also: nearly all actives have a fitted effect of over 40% in size)
In short: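 Cell viability is measured by CellTiter-Fluor fluorescence in PGC/ERR cells that receive compounds after a 6-hour attachment period and are then incubated 17.5 hours at 37 C.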

[8] = molecular target: Thyrotropin receptor (Homo sapiens) (UniProt P16473); assay: qHTS assay to identify small molecule agonists of the thyroid stimulating hormone receptor (TSHR) signaling pathway (AID 1224843; calls by dose curve; also: nearly all actives have a fitted effect of over 45% in size)
Thyrotropin receptor (Homo sapiens), sequence (P16473 whole entry, looked up): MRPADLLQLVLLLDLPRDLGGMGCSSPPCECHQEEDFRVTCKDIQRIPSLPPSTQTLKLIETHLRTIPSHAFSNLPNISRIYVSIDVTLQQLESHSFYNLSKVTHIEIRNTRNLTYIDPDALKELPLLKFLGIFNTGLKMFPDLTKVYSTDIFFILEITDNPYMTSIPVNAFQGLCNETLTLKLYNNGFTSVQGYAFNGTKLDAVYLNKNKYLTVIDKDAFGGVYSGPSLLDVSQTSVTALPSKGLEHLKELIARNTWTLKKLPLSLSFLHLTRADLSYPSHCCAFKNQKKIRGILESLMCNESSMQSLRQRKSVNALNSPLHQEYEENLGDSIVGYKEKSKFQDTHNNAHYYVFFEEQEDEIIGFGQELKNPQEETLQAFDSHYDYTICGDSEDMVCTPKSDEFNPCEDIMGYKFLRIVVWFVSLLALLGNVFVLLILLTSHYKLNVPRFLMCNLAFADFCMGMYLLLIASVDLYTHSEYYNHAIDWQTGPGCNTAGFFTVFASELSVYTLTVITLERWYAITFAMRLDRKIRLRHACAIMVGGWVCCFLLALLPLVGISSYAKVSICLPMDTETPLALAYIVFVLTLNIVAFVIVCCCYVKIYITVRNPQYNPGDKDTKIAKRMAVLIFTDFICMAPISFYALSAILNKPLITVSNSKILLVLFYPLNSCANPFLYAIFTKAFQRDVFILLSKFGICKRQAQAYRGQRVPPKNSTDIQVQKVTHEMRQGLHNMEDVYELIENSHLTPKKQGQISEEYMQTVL
In short: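 Compounds are titrated over 15 concentrations, in triplicate, onto TSHR-HEK293 cells seeded at 800/well. Plates sit 30 min at room temperature before cAMP-d2 and anti-cAMP cryptate are added; signal is read after a further hour.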

[9] = qHTS assay to identify small molecule agonists of the hypoxia (HIF-1) signaling pathway - cell viability counter screen (AID 1224844; calls by dose curve; also: nearly all actives have a fitted effect of over 50% in size)
In short: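 Viability counter screen: HRE-bla ME-180 cells plated 5 hrs before compound addition, treated 17 hrs at 37C and 5% CO2, then CellTiter-Glo added after the FRET reporter read; luminescence after 30 min.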

[10] = qHTS assay to identify small molecule agonists of H2AX (AID 1224845; active = well fitted activation curve with a large enough effect in the signal ratio in the repeat runs, not every such curve was filed as active; the % refers to the signal ratio)
In short: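 Wild-type CHO-K1 cells plated overnight, then exposed 3 hr at 37C to compounds at 15 concentrations (0.76% DMSO). Lysed, then HTRF anti-pH2AX(S139)-cryptate/anti-H2AX-d2 detection after 24 hr at room temperature; emissions 665 and 620 nm.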

[11] = qHTS assay to identify small molecule agonists of the hypoxia (HIF-1) signaling pathway (AID 1224846; active = well fitted activation curve with a large enough effect in the signal ratio in the repeat runs, not every such curve was filed as active; the % refers to the signal ratio)
In short: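 Agonist mode reporter screen. ME-180 cells stably expressing bla under HRE control received test compounds in DMSO for 17 hrs (37C, 5% CO2), and beta-lactamase activity was then detected with the CCF4-AM FRET substrate.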

[12] = qHTS assay to identify small molecule agonists of the estrogen related receptor signaling pathway with the pleiotropic PPARgamma coactivator (PGC) from Tox21 10K library (AID 1224842); also: nearly all actives have a fitted effect of over 15% in size
In short: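 PGC/ERR reporter cells (NTP line) were seeded 2,000 per well, rested 6 h at 37 C/5% CO2, then pin-dosed with compounds in DMSO for 18 h at 37 C; luciferase read by One-Glo luminescence after 30 min at room temperature.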

Measured: Potency

O=C1OCc2ccccc21
not listed: [12]
inactive: all other assays above

C=CC(=O)O[C@H]1C[C@@H]2CC[C@@]1(C)C2(C)C
not listed: [5] | [8] | [10]
inactive: all other assays above

CCOC(=O)OC(=O)OCC
not listed: [12]
inactive: all other assays above

Cc1cc(C)c(O)c(C(C)(C)C)c1
not listed: [7] | [8]
inactive: all other assays above
